Compound activity from PubChem.
TDP1 inh: qHTS Assay for Inhibitors of Tyrosyl-DNA Phosphodiesterase (TDP1). 0.28% of 350,000 active. AID 485290, 2010. recombinant TDP1, AlphaScreen DNA substrate cleavage. Tyrosyl-DNA phosphodiesterase 1 (Homo sapiens), Q9NUW8. Potency, µM (series often up to 130 µM), without a hit: top-dose activity change, negative = inhibition, most hits filed as inhibitors; further: potency means the concentration at half of the fitted maximal effect; nearly all actives have a fitted effect of over 40% in size
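Compounds were preincubated with Tdp1 (1 nM final) for 15 min at room temperature before substrate (15 nM final) started a 5 min reaction; beads (10 ug/ml final) were then added for 10 min before AlphaScreen detection.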
CtBP-E1A blk: qHTS Assay for Inhibitors of the CtBP/E1A Interaction. CtBP / adenovirus E1A interaction (AlphaScreen). AlphaScreen GST-E1A/His-CtBP binding, 1536-well; hits give low values. activity change, % (test concentration not listed). 0.49% of 340,000 active. AID 651724, 2012; in the data active means activity change below about -65%; inconclusive means mostly about -30% to -63%
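Homogeneous bead-based format: GST-tagged E1A captured on glutathione donor beads, His-tagged CtBP on nickel acceptor beads; compounds precede bead addition by 2 h at 37 °C.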
DT40 TDP1 no CPT: qHTS for Inhibitors of human tyrosyl-DNA phosphodiesterase 1 (TDP1): qHTS in cells in absence of CPT | DT40 Tdp1-/- hTDP1 cells, no CPT, ATP luminescence, 48 h | Potency, µM (doses to about 46.2 µM), without a hit: at the top dose activity change, negative = growth inhibition, usual class: inhibitors | 15% of 420,000 active; further: potency means the concentration at half of the fitted maximal effect; nearly all actives have a fitted effect of over 55% in size
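Luminescent ATP content (CellTiter-Glo) served as the growth readout. Knockout chicken DT40 cells expressing human TDP1 were exposed to compounds without camptothecin for a minimum 48 hr at 37 °C.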
TDP1 cell CPT: qHTS for Inhibitors of human tyrosyl-DNA phosphodiesterase 1 (TDP1): qHTS in cells in presence of CPT; chicken DT40 Tdp1-/-;hTDP1 cells + 20 nM CPT, ATP luminescence, 48 h; Potency, µM (series often up to 46.2 µM), without a hit: at the top dose activity change, negative = growth inhibition, hits mostly inhibitors; 12% of 420,000 active; AID 686979, 2013; further: potency means the concentration at half of the fitted maximal effect; nearly all actives have a fitted effect of over 55% in size
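Cell growth measured by CellTiter-Glo luminescence after a minimum 48 h, 37 C compound exposure with 20 nM CPT in Tdp1-knockout DT40 cells stably expressing hTDP1, seeded 400/well; qHTS titration format.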
Six1-Eya2 inh: qHTS Assay for Inhibitors of the Six1/Eya2 Interaction | Homeobox protein SIX1 (Homo sapiens) + Protein phosphatase EYA2 (Homo sapiens), … | AlphaScreen GST-Six1/His-Eya2 binding, biochemical; hits give low values | activity change, % (no concentration beside the values) | 0.56% of 360,000 active | AID 651725, 2012; in the data active means activity change below about -65%; inconclusive means mostly about -30% to -63%
Target sequence (O00167 whole entry, looked up): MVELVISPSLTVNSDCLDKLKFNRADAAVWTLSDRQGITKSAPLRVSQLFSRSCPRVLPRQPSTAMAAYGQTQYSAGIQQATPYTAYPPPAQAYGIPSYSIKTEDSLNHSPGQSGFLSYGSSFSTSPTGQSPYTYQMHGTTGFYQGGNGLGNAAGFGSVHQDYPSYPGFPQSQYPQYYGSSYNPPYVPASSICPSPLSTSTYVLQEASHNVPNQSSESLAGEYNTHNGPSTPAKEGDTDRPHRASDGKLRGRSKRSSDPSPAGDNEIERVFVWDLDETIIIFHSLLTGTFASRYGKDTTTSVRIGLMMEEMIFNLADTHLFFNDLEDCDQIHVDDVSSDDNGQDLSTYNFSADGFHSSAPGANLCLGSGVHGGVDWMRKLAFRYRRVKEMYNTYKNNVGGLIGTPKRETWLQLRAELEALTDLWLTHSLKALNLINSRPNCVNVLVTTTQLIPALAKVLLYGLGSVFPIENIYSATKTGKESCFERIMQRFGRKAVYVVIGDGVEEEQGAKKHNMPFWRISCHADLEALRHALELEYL
Target sequence (Q15475 whole entry, looked up): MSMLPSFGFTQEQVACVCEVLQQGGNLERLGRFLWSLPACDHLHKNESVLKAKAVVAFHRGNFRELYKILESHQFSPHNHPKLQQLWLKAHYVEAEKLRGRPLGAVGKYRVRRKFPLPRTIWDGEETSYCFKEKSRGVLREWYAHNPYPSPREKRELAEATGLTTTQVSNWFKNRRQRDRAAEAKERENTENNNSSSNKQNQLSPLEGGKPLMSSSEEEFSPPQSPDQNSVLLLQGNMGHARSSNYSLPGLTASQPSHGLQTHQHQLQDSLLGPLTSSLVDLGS
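Compounds are tested against tagged Six1 and Eya2 proteins bridged by glutathione donor and nickel acceptor beads; after a one-hour incubation at 37 °C without light, AlphaScreen emission is recorded.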
IL-1B inflam inh: qHTS for Inhibitors of Inflammasome Signaling: IL-1-beta AlphaLISA Primary Screen; THP-1 LPS/ATP IL-1B secretion, AlphaLISA, 16 h; hits give low values; activity change, % at 57.5 µM; 4.7% of 360,000 active; AID 743279, 2014; in the data active means activity change below about -50%; inconclusive means mostly about -30% to -49%
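THP-1 cells pretreated 1 hr with compounds (up to 57.5 uM final), then stimulated with LPS (250 ng/mL final) plus ATP (1.25 mM final); secreted IL-1B measured by AlphaLISA after 16 hr, decreased signal indicating inhibition.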
* marks the source's active call; other numbers are inactive results; u = inconclusive; x = not tested or not shown; + = active, no number; ! = not confirmed by another sample; [ ] = dose if it differs, or a comment. An excerpt weighted towards active compounds, which were near 18% of everything screened. Unless noted, the call rests on the fitted dose curve; in most records, active means well fitted curve in the direction sought with a large enough effect; inconclusive means small, poorly fitted or top-dose-only effect, or another doubt; inactive means no such curve, though single readings can be large; an effect the other way counts as inactive or inconclusive. On the % scale 0 is the no-effect control and ±100 the full control effect.

SMILES	TDP1 inh	CtBP-E1A blk	DT40 TDP1 no CPT	TDP1 cell CPT	Six1-Eya2 inh	IL-1B inflam inh
COc1ccc(C2(CNC(=O)/C=C\c3ccco3)CCCC2)cc1OC	3%	0	29µM*	18µM*	-1	13
Cc1cccc(S(=O)(=O)NC(=O)C2(C)CCN2C(=O)c2ccccc2CCc2ccccc2)c1 (stereo not given)	x	4	+	u	0	0
COc1ccc(NC(=S)N2CCN(c3ccc4c(c3)C3CCN(C(=O)OCc5ccccc5)C4C3)CC2)c(OC)c1 (stereo not given)	x	-19	5.2µM*	7.3µM*	-20	4
COC(=O)c1cn(C(=O)OC)c2ccccc12	-3%	2	-4%	-12%	5	15
CC(Sc1cccc[n+]1[O-])C(=O)NC1CCCCC1C (stereo not given)	1%	1	31%	-3%	9	22
O=C(Cc1ccc(Cl)cc1Cl)Nc1ccncc1Cl	-7%	-3	1.8µM*	5.2µM*	-12	-25
CCCCc1nnc(NC(=O)c2oc3ccc(OC)cc3c2C)s1	1%	-2	u	u	4	-29
CCCCCCCCCCCCCC(=O)N[C@@H](C)[C@H](O)c1ccccc1	2%	x	-23%[4.12 µM]	0%[4.12 µM]	x	x
NS(=O)(=O)c1ccc(CCNc2nccn(-c3cccc(C(F)(F)F)c3)c2=O)cc1	0%	x	u	-17%	x	x
Cc1ccc(C)c(NC(=O)C2CCCN(S(=O)(=O)c3cccc4nsnc34)C2)c1 (stereo not given)	-7%	x	26µM*	-31%	x	x
O=C(Nn1cnc2ccccc2c1=O)c1ccccc1[N+](=O)[O-]	8%	-4	-4%	7%	-2	0
CCc1ccccc1NC(=O)c1cc([N+](=O)[O-])ccc1N1CCOCC1	1%	5	12%	-19%	3	26
CC(=O)c1cccc(NC(=O)Cc2ccc(NC(=O)N3CCCCc4ccccc43)cc2)c1	7%	x	16µM*	u	x	x
NNC(=O)c1cc(O)c(O)c(O)c1	x	x	u	15µM*	-25	1
O=C1C[C@@H]2CCN3C(=O)CCC[C@@H]([C@H]23)[C@@H]1Cc1ccccc1	0%[56.1 µM]	1	9%	-3%	-1	36
CCc1nc2c(OCc3ccccc3C)cccn2c1N(C)C(=O)CC(C)C	x	-18	18µM*	21µM*	-12	1
Cc1cc(NC(=O)C(C)SCC(=O)Nc2ccc(Br)cc2Br)no1 (stereo not given)	x	-8	13µM*	u	1	-5
Fc1ccc2[nH]c3c(c2c1)CN(C(=S)NCc1ccccc1)CC3	8%	-5	u	-18%	-18	-89*
COc1ccc(NC(=O)CSc2nc3ccccc3n2Cc2cccc(OC)c2)cc1	-1%	x	u	u	x	x
CCN(CC)c1ccc(/C=N/NC(=O)c2c[nH]c3ccccc23)cc1	-3%	-8	23µM*	u	-24	-27
CN(C)C(=O)CCc1ccc2c3c([nH]c2c1)[C@]1(C)[C@@H](C(=O)N2CCOCC2)C[C@H](CC(=O)NCc2cccc(C(F)(F)F)c2)C(=O)N1CC3	-2%[56.1 µM]	-5	u	16µM*	2	-13
Cc1ccccc1OCC(=O)NC(=S)Nc1ccc(N2CCCC2)cc1	-3%	-5	u	-28%	-8	5
C/C(=N\OC(=O)c1ccccc1F)c1nccs1	4%	-14	6%	8%	3	9
Cc1sc(NC(=O)c2ccccc2F)c(CN2CCCCC2)c1C	5%	7	23µM*	21µM*	3	-28
Cn1cccc1C(=O)N1CCC2(CCCN(C(=O)Nc3cccc(F)c3)C2)CC1	x	x	u	3%	x	x
SMILES	TDP1 inh	CtBP-E1A blk	DT40 TDP1 no CPT	TDP1 cell CPT	Six1-Eya2 inh	IL-1B inflam inh
CC(NC(=O)c1ccco1)C(=O)N1CCN(c2cccc(Cl)c2)CC1 (stereo not given)	0%	-23	-26%	u	0	-5
Cc1ccc(Cn2c(CNS(=O)(=O)c3ccc(F)c(Cl)c3)nc3cccnc32)cc1	0%	x	-37%	-15%	x	x
COc1ccc(NC(=O)/C=C/c2ccccc2[N+](=O)[O-])c(OC)c1	4%	-22	u	u	-23	-13
CCOc1ccccc1NC(=O)C(OC(=O)c1cnccn1)c1ccccc1 (stereo not given)	x	4	-15%	-13%	-1	2
CN(C)N1C(=O)CC(NNC(=O)c2ccncc2)C1=O (stereo not given)	3%	-23	-20%	-12%	-7	-21
COC1=CC(=O)C(C(=O)c2ccccc2)=CC1=O	1%[56.1 µM]	x	5.8µM*	u	x	x
CCCCc1ncc(/C=C(\Cc2cccs2)C(=O)O)n1Cc1ccc(C(=O)O)cc1	2%	x	-8%	-20%	x	x
COc1ccc(O)c(-c2cc(-c3cccc(Br)c3)n[nH]2)c1	10%	1	16µM*	u	-3	-6
Cc1nn(-c2ccccc2)cc1C(=S)Nc1ccccc1	8%	-3	-30%	-5%	-5	u
CCCCN1C(Nc2ccccc2)=NC[C@@H]1C	0%	7	-3%	-16%	3	11
O=C(Sc1ccc(Cl)cc1)c1cccc(Cn2cc(C(F)(F)F)ccc2=O)c1	0%	x	16µM*	18µM*	0	20
CN(C)C(=O)CCc1ccc2c3c([nH]c2c1)[C@]1(CCc2ccccc2)[C@@H](C(=O)N2CCCCC2)C[C@H](CC(=O)NCc2cccc(C(F)(F)F)c2)C(=O)N1CC3	3%[56.1 µM]	3	21µM*	u	4	-71*
CC(C)(C)CN1CCNC[C@H]1Cc1cccc2ccccc12	0%	0	u	u	3	u
CCc1cccc(C)c1NC(=O)CN(C)Cc1ccc(Br)cc1	1%	1	u	21µM*	3	-57*
